Cycloheximide cs: affects cycloheximide protein synthesis inhibition readout, counter-screen | cell reporter, cycloheximide protein synthesis inhibition counterscreen | max response, % | 12% of 300,000 active; in the data active = max response mostly above about 13%, no sharp cut-off; inactive = mostly below about 14%; also: read at 38.3 µM for the half of the compounds with a filed dose; 0% is about no effect
Pf growth 96h: P. falciparum growth inhibition at 96 hour, primary screen for plastid delayed-death inhibitors | Potency, µM (doses to about 28.7 µM), for inactives: at the top dose activity change, negative = inhibition, usual class: inhibitors | P. falciparum luciferase reporter growth, 96 h | 6.9% of 320,000 active; also: potency is read from the fitted curve at half-maximal effect; % is scaled to controls: 0 for no effect and ±100 for the full control effect
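96 h incubation, 37 C, 5% CO2, of luciferase-reporter P. falciparum-infected RBCs (2% hematocrit, 0.05% parasitemia final) with test compounds; endpoint luminescence.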
Shiga inhibitor: inhibitors of Shiga toxin in Vero cells. Vero cells, Shiga toxin protein synthesis inhibition reporter. 9.2% of 290,000 active. inhibition, % at 38.7 µM. AID 2315; in the data active = inhibition mostly above about 28%, no sharp cut-off; inactive = mostly below about 43%; also: 0% is about no effect
Pf growth 48h: P. falciparum growth inhibition at 48 hours (one generation); P. falciparum luciferase growth in erythrocytes, 48 h; Potency, µM (top dose mostly 28.7 µM), without a hit: at the highest dose activity change, negative = inhibition, usual class: inhibitors; 5.9% of 310,000 active; AID 504832; also: potency is read from the fitted curve at half-maximal effect; % is scaled to controls: 0 for no effect and ±100 for the full control effect
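Read-out is firefly luciferase luminescence from an integrated reporter in P. falciparum, so falling signal marks reduced parasite growth. Infected erythrocytes were at 2% hematocrit and 0.1% parasitemia (final) in Albumax-supplemented RPMI 1640.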
* hit, by the source's call; u = inconclusive; x = not tested or not shown; [ ] = another dose, or the depositor's remark. The list is not random: actives were taken first. Their share in the collection is about 21%. Unless noted, calls follow the shape of the dose curve; as a rule, active = well fitted inhibition curve with a large enough effect; inconclusive = small, poorly fitted or top-dose-only effect, or another doubt; inactive = no such curve, though single readings can be large or run the other way.

SMILES	Cycloheximide cs	Pf growth 96h	Shiga inhibitor	Pf growth 48h
Clc1ccc(C2=Nn3c(nnc3-c3n[nH]c4c3CCC4)SC2)cc1Cl	-4	u	-8	12µM*
Cc1cc(Cl)ccc1NC(=O)CN(C)C1=NS(=O)(=O)c2ccccc21	x	-15%	x	-24%
O=S(=O)(c1ccc(Br)cc1)N1CCN(Cc2ccco2)CC1	-2	58%	0	17%
CCOc1ccccc1NC(=O)CSc1nc2ccccc2c(=O)n1CC1CCCO1 (stereo not drawn)	-2	u	-10	u
CCOc1ccccc1-c1ccc(C(=O)NCc2ccccc2)o1	10	7.4µM*	13	u
CN(C)c1cc[n+](CC(=O)N2CCCc3ccccc32)cc1	-1	u	-7	5.2µM*
COc1ccc(C(=O)NNC2=NCCCCC2)cc1	-3	21%	-2	13%
NC(=O)NNC(=S)Nc1cccc2ccccc12	-1	0%	-20	23%
Cc1ccc(-c2ccc(C(=O)NCc3ccccc3)o2)c2ccccc12	-2	10µM*	-11	u
O=C(C1CCOCC1)N1CCCC(N2CCN(c3cccc(C(F)(F)F)c3)CC2)C1 (stereo not drawn)	6	-18%	3	-22%
OC12CCCCC1C(c1ccccc1)NCC2 (stereo not drawn)	13	-16%	18	1%
O=C(CSCc1ccc(F)cc1)N1CCN(c2ccccc2)CC1	20	75%	31	31%
Cc1n[nH]c(C)c1CCN(C)Cc1cn(C)nc1-c1ccccc1F	-1	1%	-5	12%
CCOc1ccc(S(=O)(=O)N2CCCCC2)cc1NC(=O)Cc1cccc(C(F)(F)F)c1	x	9.3µM*	x	u
CCOc1cccc(C(=O)NC2CCCCC2)c1	30*	12%	101*	83%
CCN(CC)C(=O)C1CC(c2ccc(OC)cc2)=NO1 (stereo not drawn)	40*	111%	82*	77%
Cc1ccc(-c2cc(C(F)F)n3ncc(C(=O)N4CCCCC4c4cccnc4)c3n2)cc1 (stereo not drawn)	-1	4.1µM*	-7	1.7µM*
CC(C)c1ccc(OCC(=O)NCCO)cc1	53*	13%	93*	148%
CC(C)C(CCNCc1ccccn1)c1ccc(Cl)cc1 (stereo not drawn)	-3	u	3	u
C[n+]1c(/C=C/c2ccc(O)cc2)ccc2ccccc21	50*	2.3µM*	64*	u
Cc1nn(C2CCOC(C)(C)C2)c2c1C(c1ccc3c(c1)OCO3)SCC(=O)N2 (stereo not drawn)	1	9.3µM*	-12	u
CS(=O)(=O)c1ccccc1C(=O)Nc1cccc2ncccc12	-3	u	-4	u
Cc1ccc2nc(Cn3cc(C(F)(F)F)ccc3=O)cc(=O)n2c1	-3	-10%	5	3%
CCCCn1c(N)c(N(CCOC)C(=O)c2ccc(N3CCCC3=O)cc2)c(=O)[nH]c1=O	x	8%	x	-1%
COc1ccc(-n2c(C)cc(C(=O)CN3CCC(C)CC3)c2C)cc1	37*	-27%	63	-4%
SMILES	Cycloheximide cs	Pf growth 96h	Shiga inhibitor	Pf growth 48h
O=c1oc2c(CN3CCOCC3)c(O)ccc2c2c1CCC2	-3	u	-9	-4%
Cc1cccc(C(=O)Oc2c(Br)cc(Br)cc2/C=N/NC(=O)c2ccncc2)c1	-9	19%	-17	10%
COc1ccc(N2C(=O)c3cc4ccccc4cc3C2=O)cc1	-2	10µM*	-5	1%
CC(C)Sc1cc(Cl)nc(NC(=O)Nc2ccccc2)n1	29*	15%	50	2%[0.00184 µM]
CCNc1nc(NC(C)C)nc(N(C#N)C(C)C(=O)N(C)C)n1 (stereo not drawn)	0	u	-1	u
Clc1ccc([C@H](Cn2ccnc2)OCc2csc3c(Cl)cccc23)c(Cl)c1	x	5.7µM*	x	u
COc1ccccc1C1C2=C(N=c3s/c(=C/c4cccc(OCC(=O)O)c4)c(=O)n31)c1ccccc1CC2 (stereo not drawn)	-2	u	-13	10µM*
CCCn1c(N)c(N(CCOC)C(=O)c2ccc([N+](=O)[O-])cc2Cl)c(=O)[nH]c1=O	2	u	15	1%
C/C(O)=C(/C=Nc1ccccc1)C(=O)Nc1ccccc1	9	11%	14	7%
N#Cc1ccccc1NC(=S)NC(=O)c1cccs1	31*	4%	77*	22%
CCC(Oc1ccccc1)C(=O)N(C)CC(=O)N(CC(C)C)c1c(N)n(CC(C)C)c(=O)[nH]c1=O (stereo not drawn)	x	-6%	x	u
Oc1ccccc1N=Cc1c(O)ccc2ccccc12	11*	10µM*	39*	u
CC(=O)Nc1cccc(NC(=O)CSc2nnc(NC(=O)c3ccco3)s2)c1	-4	-13%	-4	-17%
Cc1cccc(NC(=S)N(C)Cc2cn(C)c3ccccc23)c1	-3	30%	-2	-21%
COc1ccc(-c2c(-c3ccc(OCC(=O)NN)cc3O)n[nH]c2C(F)(F)F)cc1	-2	9.3µM*	-1	9.3µM*
COc1ccc2cc(C(=O)C3CCCN(Cc4cnc(N5CCOCC5)s4)C3)ccc2c1 (stereo not drawn)	-3	2%	12	u
CCC(C)(c1nnnn1-c1c(C)cccc1C)N(N=O)c1cccc(C(F)(F)F)c1 (stereo not drawn)	-4	u	-7	12µM*
CCOc1ccccc1N(C)S(=O)(=O)c1ccc2c(c1)CC(C)N2C(=O)C1CC1 (stereo not drawn)	-1	u	-2	u
NS(=O)(=O)c1ccc(CNC(=O)C2CCCCC2)cc1	-1	x	-9	9%
COc1ccc(C(O)c2cc(OC)ccc2OP(=O)(N(C)C)N(C)C)cc1 (stereo not drawn)	-3	5.2µM*	-3	10µM*
CCC(=O)Nc1c(-c2ccccc2)c(=O)c2ccccc2n1C	1	-4%	-6	-9%
O=[N+]([O-])c1ccc(Oc2ccc(-c3cnc4ccccc4n3)cc2[N+](=O)[O-])cc1	21*	-5%	40*	48%
CC(C)CC(OC(=O)c1ccc(Cl)nc1)C(=O)NC1CCCC1 (stereo not drawn)	-1	35%	16	11%
Cc1cc(-c2ccccc2)nc2[n+]1CCN2C	-5	x	-10	x
NS(=O)(=O)c1ccc(O)c(NC(=O)c2ccc([N+](=O)[O-])cc2)c1	22*	u	68	-54%
SMILES	Cycloheximide cs	Pf growth 96h	Shiga inhibitor	Pf growth 48h
O=C(O)Cc1ccc(C(=O)c2ccc(Cl)cc2Cl)s1	19	28%	15	0%
Cc1ccc(S(=O)(=O)NCc2nc3nc(C)cc(C)n3n2)c(C)c1	-2	u	-2	32%
O=C(CSc1cn[nH]n1)Nc1ccccc1C(F)(F)F	-4	-2%	-3	13%
CC(C)(C)C(=O)/C=C/c1ccc(Oc2ccccc2)cc1	50*	47%	120*	161%
COc1cccc(S(=O)(=O)NCc2ccc(C(=O)N3CCN(c4ccccc4OC)CC3)cc2)c1	-2	u	-3	7.4µM*
CCOc1ccc(S(=O)(=O)N2CCC(C(=O)NC3CCCCC3)CC2)cc1	-1	u	-13	-7%
O=C(O)/C=C1\NC(=O)c2ccccc21	-1	u	-10	-6%
O=C(COc1ccc([N+](=O)[O-])cc1)N(Cc1cccs1)C1CCS(=O)(=O)C1 (stereo not drawn)	-5	-7%	1	-4%

Source: PubChem BioAssay
